# Where “and” joins values, the source holds several entries; their conditions need not be identical. Identical values can stand only once. Records with an inconclusive call do not appear. Where a call stands in place of a potency, no number is given. A structure can be active in one record and inactive in another. Calls of active or inactive are those of the source. Unless noted, calls follow the shape of the dose curve; as a rule, active = well fitted curve in the direction sought with a large enough effect in the repeat runs; inconclusive = weak or mixed curves; inactive = no such curve, though single readings can be large; an effect the other way counts as inactive or inconclusive.
# How the values were obtained:
# [1] = qHTS assay to identify small molecule antagonists of the estrogen related receptor (ERR) signaling pathway from Tox21 library - cell viability counter screen (AID 1224834); also: nearly all actives have a fitted effect of over 30% in size; also: potency is read from the fitted curve at half-maximal effect
# In short: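 ERR reporter cells, 2,000 per well, rested 6 h, then exposed to compound in DMSO for 17.5 hours at 37 C. Viability read as fluorescence after 30 min with CellTiter-Fluor.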
# [2] = biological target: Luciferin 4-monooxygenase (Photinus pyralis) (UniProt P08659); assay: qHTS assay to identify small molecule inhibitors of firefly luciferase (AID 1224835); also: nearly all actives have a fitted effect of over 25% in size; also: potency is read from the fitted curve at half-maximal effect
# Sequence of Luciferin 4-monooxygenase (Photinus pyralis) (P08659 whole entry, looked up): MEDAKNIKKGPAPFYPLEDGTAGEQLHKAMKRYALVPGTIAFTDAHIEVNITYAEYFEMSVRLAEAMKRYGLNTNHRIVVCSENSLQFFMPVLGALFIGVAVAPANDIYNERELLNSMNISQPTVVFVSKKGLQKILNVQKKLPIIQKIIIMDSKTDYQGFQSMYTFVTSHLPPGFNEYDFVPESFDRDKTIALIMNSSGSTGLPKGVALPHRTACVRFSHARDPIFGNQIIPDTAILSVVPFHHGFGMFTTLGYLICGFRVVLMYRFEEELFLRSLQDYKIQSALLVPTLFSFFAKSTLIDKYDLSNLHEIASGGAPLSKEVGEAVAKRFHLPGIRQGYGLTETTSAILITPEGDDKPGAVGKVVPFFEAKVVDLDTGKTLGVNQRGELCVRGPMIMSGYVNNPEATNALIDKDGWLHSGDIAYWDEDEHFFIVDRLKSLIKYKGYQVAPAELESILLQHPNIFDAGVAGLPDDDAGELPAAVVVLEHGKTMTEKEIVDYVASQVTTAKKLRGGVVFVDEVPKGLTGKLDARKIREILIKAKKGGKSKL
# In short: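 Quantitative HTS format; KM concentrations of both substrates. Purified P. pyralis FLuc activity quantified from luminescence images.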
# [3] = qHTS assay to identify small molecule agonists of the constitutive androstane receptor (CAR) signaling pathway - cell viability counter screen (AID 1224836); also: nearly all actives have a fitted effect of over 45% in size; also: potency is read from the fitted curve at half-maximal effect
# In short: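 23 h treatment, 37 C, 5% CO2. Cell line: HepG2 stably expressing hCAR with a CYP2B6-2.2kb construct. Co-treatment: PK11195, 0.75 uM final. Read-out: CellTiter-Fluor fluorescence intensity.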
# [4] = qHTS assay to identify small molecule antagonists of the constitutive androstane receptor (CAR) signaling pathway - cell viability counter screen (AID 1224837); also: nearly all actives have a fitted effect of over 45% in size; also: potency is read from the fitted curve at half-maximal effect
# In short: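 HepG2 cells stably carrying hCAR and CYP2B6-2.2kb reporter, stimulated with 50 nM CITCO and compounds at 15 concentrations for 23 h at 37 C. Viability measured by CellTiter-Fluor fluorescence.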
# [5] = biological target: Nuclear receptor subfamily 1 group I member 3 (Homo sapiens) (UniProt Q14994); assay: qHTS assay to identify small molecule antagonists of the constitutive androstane receptor (CAR) signaling pathway (AID 1224838); also: nearly all actives have a fitted effect of over 40% in size; also: potency is read from the fitted curve at half-maximal effect
# Sequence of Nuclear receptor subfamily 1 group I member 3 (Homo sapiens) (Q14994 whole entry, looked up): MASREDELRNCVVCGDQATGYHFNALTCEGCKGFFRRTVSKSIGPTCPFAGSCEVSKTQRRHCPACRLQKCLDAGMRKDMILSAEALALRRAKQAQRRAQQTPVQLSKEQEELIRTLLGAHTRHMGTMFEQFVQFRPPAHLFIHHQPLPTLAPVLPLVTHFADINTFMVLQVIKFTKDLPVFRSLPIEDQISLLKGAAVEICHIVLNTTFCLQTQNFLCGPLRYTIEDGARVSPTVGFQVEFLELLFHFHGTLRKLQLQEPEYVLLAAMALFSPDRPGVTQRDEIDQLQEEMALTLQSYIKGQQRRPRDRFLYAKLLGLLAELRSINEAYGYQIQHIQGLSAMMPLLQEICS
# In short: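 HepG2 cells stably carrying hCAR and a CYP2B6-2.2kb luciferase reporter, seeded 4 hrs before compound (15 concentrations). Stimulated with 50 nM CITCO for 24 hr at 37 C. ONE-Glo luminescence read after 30 min at room temperature.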
# [6] = qHTS assay to identify small molecule antagonists of the estrogen related receptor signaling pathway with the pleiotropic PPARgamma coactivator (PGC) from Tox21 10K library - cell viability counter screen (AID 1224840; active = well fitted cell-killing curve with a large enough effect in the repeat runs, not every such curve was filed as active; also: nearly all actives have a fitted effect of over 40% in size; also: potency is read from the fitted curve at half-maximal effect)
# In short: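 PGC/ERR cells (2,000/well) plated 6 h, then compound-treated for 17.5 h at 37 C. Viability measured by CellTiter-Fluor fluorescence after 30 min at 37 C, multiplexed with the pathway assay.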
# [7] = qHTS assay to identify small molecule antagonists of the estrogen related receptor signaling pathway with the pleiotropic PPARgamma coactivator (PGC) from Tox21 10K library (AID 1224841; call rule not given here; also: actives are mostly falling curves and most rising ones were filed inactive; nearly all actives have a fitted effect of over 50% in size; also: potency is read from the fitted curve at half-maximal effect)
# In short: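 PGC/ERR cell line, 2,000 cells/well, pre-incubated 6 hours at 37 C, then exposed to compounds for 18 hours at 37 C; luciferase read with One-Glo luminescence after 30 min at room temperature.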
# [8] = biological target: Thyrotropin receptor (Homo sapiens) (UniProt P16473); assay: qHTS assay to identify small molecule agonists of the thyroid stimulating hormone receptor (TSHR) signaling pathway (AID 1224843; calls by dose curve; also: nearly all actives have a fitted effect of over 45% in size; also: potency is read from the fitted curve at half-maximal effect)
# Sequence of Thyrotropin receptor (Homo sapiens) (P16473 whole entry, looked up): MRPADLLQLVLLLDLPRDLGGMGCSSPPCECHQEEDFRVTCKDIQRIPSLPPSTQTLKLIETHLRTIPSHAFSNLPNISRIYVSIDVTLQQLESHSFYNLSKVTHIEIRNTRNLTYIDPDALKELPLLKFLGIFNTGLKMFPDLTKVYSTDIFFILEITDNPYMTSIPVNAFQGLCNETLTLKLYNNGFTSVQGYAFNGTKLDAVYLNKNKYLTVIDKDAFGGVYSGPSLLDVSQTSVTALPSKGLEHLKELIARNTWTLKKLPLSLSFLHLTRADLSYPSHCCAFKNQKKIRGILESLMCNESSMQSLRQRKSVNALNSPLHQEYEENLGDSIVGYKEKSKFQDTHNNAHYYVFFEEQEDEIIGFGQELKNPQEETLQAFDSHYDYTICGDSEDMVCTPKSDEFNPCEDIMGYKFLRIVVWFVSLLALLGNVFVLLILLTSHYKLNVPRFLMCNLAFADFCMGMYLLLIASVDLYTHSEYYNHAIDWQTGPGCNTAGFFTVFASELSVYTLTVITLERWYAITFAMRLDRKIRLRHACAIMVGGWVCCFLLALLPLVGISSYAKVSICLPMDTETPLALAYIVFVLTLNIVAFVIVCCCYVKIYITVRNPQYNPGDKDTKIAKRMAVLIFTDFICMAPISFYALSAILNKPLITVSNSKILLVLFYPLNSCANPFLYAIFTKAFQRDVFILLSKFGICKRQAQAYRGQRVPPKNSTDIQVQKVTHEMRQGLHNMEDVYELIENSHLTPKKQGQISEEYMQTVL
# In short: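 Cell line HEK293 with TSHR; density 800/well. Exposure 30 min RT. Readout HTRF cAMP (cAMP-d2/anti-cAMP-cryptate), 1 h RT before reading.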
# [9] = qHTS assay to identify small molecule agonists of the estrogen related receptor signaling pathway with the pleiotropic PPARgamma coactivator (PGC) from Tox21 10K library (AID 1224842); also: nearly all actives have a fitted effect of over 15% in size
# In short: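 PGC/ERR reporter cells (NTP line) were seeded 2,000 per well, rested 6 h at 37 C/5% CO2, then pin-dosed with compounds in DMSO for 18 h at 37 C; luciferase read by One-Glo luminescence after 30 min at room temperature.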
# [10] = biological target: Nuclear receptor subfamily 1 group I member 3 (Homo sapiens) (UniProt Q14994); assay: qHTS assay to identify small molecule agonists of the constitutive androstane receptor (CAR) signaling pathway (AID 1224839); also: series mostly up to about 92 µM; nearly all actives have a fitted effect of over 15% in size
# In short: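 Compounds tested at 15 concentrations on HepG2 cells stably harbouring hCAR and CYP2B6-2.2kb reporter constructs, co-treated with PK11195 (0.75 uM final), 24 h at 37 C; luminescent reporter signal quantified.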
Structure (SMILES),Potency [1],Potency [2],Potency [3],Potency [4],Potency [5],Potency [6],Potency [7],Potency [8],Potency [9],Potency [10]
CC[C@H]1CN2CCc3cc(OC)c(OC)cc3[C@@H]2C[C@@H]1C[C@H]1NCCc2cc(OC)c(OC)cc21,15.4 nM (active) and 84.1 nM (active),inactive,24.4 nM (active) and 150 nM (active),27.4 nM (active) and 133 nM (active),54.6 nM (active) and 237 nM (active),24.4 nM (active) and 168 nM (active),–,–,–,–
COC(=O)[C@H]1[C@H]2C[C@@H]3c4[nH]c5cc(OC)ccc5c4CCN3C[C@H]2C[C@@H](OC(=O)c2cc(OC)c(OC)c(OC)c2)[C@@H]1OC,22.3 µM (active),inactive,inactive,inactive,–,inactive,43.2 µM (active) and 15.8 µM (active),inactive,–,–
C[N+]1([O-])CCOCC1,inactive,inactive,inactive,inactive,inactive,inactive,inactive,inactive,–,–
CCc1cc(C(C)(C)C)c(O)c(C(C)(C)C)c1,inactive,inactive,inactive,inactive,inactive,inactive,–,inactive,–,–
O=C(O)c1cc(Cl)cc(Cl)c1,inactive,inactive,inactive,inactive,inactive,inactive,inactive,inactive,inactive,–
O=C(Cl)c1cccc(C(=O)Cl)c1,inactive,inactive,inactive,inactive,inactive,inactive,–,inactive,–,–
NC(N)=Nc1nc(CSCC/C(N)=N/S(N)(=O)=O)cs1,inactive,inactive,inactive,inactive,–,inactive,inactive,–,inactive,–
c1cc(C(c2ccc(OCC3CO3)cc2)C(c2ccc(OCC3CO3)cc2)c2ccc(OCC3CO3)cc2)ccc1OCC1CO1 (stereo not given),inactive,16.5 µM (active),inactive,inactive,inactive,–,79.8 µM (active) and inactive,inactive,–,–
O=C(O)CP(=O)(O)O,inactive,inactive,inactive,inactive,inactive,–,–,inactive,–,inactive
c1ccc2c(c1)CCCC2C1=NCCN1 (stereo not given),inactive,inactive,inactive,inactive,–,inactive,–,inactive,–,–
COc1cc(C(=S)N2CCOCC2)ccc1O,inactive,inactive,inactive,inactive,inactive,inactive,inactive,inactive,–,–
CN(C)c1ccc2nc3ccc(=[N+](C)C)cc-3sc2c1,4.16 µM (active) and 6.11 µM (active) and 5.96 µM (active),15.3 µM (active) and 20 µM (active) and 17.4 µM (active),24.3 µM (active) and 13.3 µM (active),27.3 µM (active) and 11.9 µM (active),inactive,–,1.86 µM (active) and 1.93 µM (active) and 2.66 µM (active),–,inactive,–
Oc1ccc(Cl)cc1Cc1cc(Cl)ccc1O,44.1 µM (active) and 61.1 µM (active) and 29.8 µM (active),inactive,inactive,inactive,–,–,–,inactive,–,inactive
CC(C(O)c1ccc(O)cc1)N1CCC(Cc2ccccc2)CC1 (stereo not given),inactive,inactive,inactive,inactive,–,inactive,inactive,–,inactive,–
OCCN1CCNCC1,inactive,inactive,inactive,inactive,inactive,inactive,inactive,inactive,–,–
NCCCCCC(=O)O,inactive,inactive,inactive,inactive,–,–,–,inactive,–,–
Cc1cc(Cc2cc(C)cc(C(C)(C)C)c2O)c(O)c(C(C)(C)C)c1,48.8 µM (active) and 43.3 µM (active),inactive,61.4 µM (active),–,19.4 µM (active) and 43.3 µM (active),–,48.8 µM (active) and 30.6 µM (active),43.5 µM (active) and inactive,inactive,–
CCC[C@H](N[C@@H](C)C(=O)N1[C@H](C(=O)O)C[C@@H]2CCCC[C@@H]21)C(=O)OCC,inactive,inactive,inactive,inactive,–,inactive,–,inactive,–,–
